# Assay results: publication PMC11062922 (Nature Chemical Biology, 2023)
# Like-named read-outs stand apart in the source and are kept apart here.
# Legend:
# Design in all cases: species or system human, MV4-11 + K-562 + COLO205 + SK-N-BE2 + OVCAR-8
# [1] = system: MAP3K12; details: read-out: apparent Kd; compound concentrations:100 nM and 1000 nM (sheet 'Samples'); n = 1
# [2] = system: MAPK11; details: read-out: apparent Kd, n = 1
# [3] = system: NUAK1; details: read-out: apparent Kd; compound concentrations:100 nM and 1000 nM (sheet 'Samples'); n = 1
# [4] = system: NUAK2; details: read-out: apparent Kd; compound concentrations:100 nM and 1000 nM (sheet 'Samples'); n = 1
# [5] = system: MAP3K6; details: read-out: apparent Kd; compound concentrations: 100 nM and 1000 nM (sheet 'Samples'), CATDS: 0.469017197153689; n = 1
# [6] = system: MAPK10; details: read-out: apparent Kd; compound concentrations: 100 nM and 1000 nM (sheet 'Samples'), CATDS: 0.51132000357216201; n = 1
# [7] = system: MAPK14; details: read-out: apparent Kd, compound concentrations: 100 nM and 1000 nM (sheet 'Samples'), n = 1
# [8] = system: STK26; details: read-out: apparent Kd; compound concentrations: 100 nM and 1000 nM (sheet 'Samples'), CATDS: 0.44700655759470098; n = 1
# [9] = system: MAPKAPK2; details: read-out: apparent Kd; compound concentrations:100 nM and 1000 nM (sheet 'Samples'); n = 1
# [10] = system: MTOR; details: read-out: apparent Kd; compound concentrations: 100 nM and 1000 nM (sheet 'Samples'), CATDS: 7.1154294212896999E-2; n = 1
# [11] = system: PDGFRB; details: read-out: apparent Kd; compound concentrations: 100 nM and 1000 nM (sheet 'Samples'), CATDS: 5.6462124359458001E-2; n = 1
# [12] = system: PI4KA; details: read-out: apparent Kd; compound concentrations: 100 nM and 1000 nM (sheet 'Samples'), CATDS: 9.2469758478665204E-2; n = 1
# [13] = system: PI4KB; details: read-out: apparent Kd; compound concentrations: 100 nM and 1000 nM (sheet 'Samples'), CATDS: 6.1584731713773599E-2; n = 1
# [14] = system: PIK3C2A; details: read-out: apparent Kd; compound concentrations: 100 nM and 1000 nM (sheet 'Samples'), CATDS: 5.5656712709310899E-2; n = 1
# [15] = system: PIK3C2B; details: read-out: apparent Kd; compound concentrations: 100 nM and 1000 nM (sheet 'Samples'), CATDS: 0.103549921719069; n = 1
# [16] = system: PIK3CA; details: read-out: apparent Kd; compound concentrations: 100 nM and 1000 nM (sheet 'Samples'), CATDS: 0.27321348763970998; n = 1
# [17] = system: PIK3CB; details: read-out: apparent Kd; compound concentrations: 100 nM and 1000 nM (sheet 'Samples'), CATDS: 0.12993654601332599; n = 1
# [18] = system: PIK3CD; details: read-out: apparent Kd, compound concentrations: 100 nM and 1000 nM (sheet 'Samples'), n = 1
# [19] = system: PIK3CG; details: read-out: apparent Kd; compound concentrations: 100 nM and 1000 nM (sheet 'Samples'), CATDS: 0.28339263062776299; n = 1
# [20] = system: PRKDC; details: read-out: apparent Kd; compound concentrations: 100 nM and 1000 nM (sheet 'Samples'), CATDS: 5.8127762202415202E-2; n = 1
# [21] = system: NEK9; details: read-out: apparent Kd; compound concentrations: 100 nM and 1000 nM (sheet 'Samples'), CATDS: 1; n = 1
# [22] = system: NNT; details: read-out: apparent Kd, n = 1
# [23] = system: NQO2; details: read-out: apparent Kd, n = 1
# [24] = system: RIOK2; details: read-out: apparent Kd; compound concentrations: 100 nM and 1000 nM (sheet 'Samples'), CATDS: 0.53784196223168101; n = 1
# [25] = system: NLK; details: read-out: apparent Kd, compound concentrations: 100 nM and 1000 nM (sheet 'Samples'), n = 1
# [26] = system: RIPK2; details: read-out: apparent Kd; compound concentrations: 100 nM and 1000 nM (sheet 'Samples'), CATDS: 0.78129176750212304; n = 1
# [27] = system: RIPK3; details: read-out: apparent Kd; compound concentrations: 100 nM and 1000 nM (sheet 'Samples'), CATDS: 0.12404115210191501; n = 1
# [28] = system: STK16; details: read-out: apparent Kd; compound concentrations: 100 nM and 1000 nM (sheet 'Samples'), CATDS: 0.11776221232306; n = 1
# [29] = system: TESK2; details: read-out: apparent Kd; compound concentrations: 100 nM and 1000 nM (sheet 'Samples'), CATDS: 0.123939134013601; n = 1
# [30] = system: TGFBR2; details: read-out: apparent Kd; compound concentrations: 100 nM and 1000 nM (sheet 'Samples'), CATDS: 0.16011510960484199; n = 1
# [31] = system: PBK; details: read-out: apparent Kd, compound concentrations: 100 nM and 1000 nM (sheet 'Samples'), n = 1
# [32] = system: MERTK; details: read-out: apparent Kd; compound concentrations:100 nM and 1000 nM (sheet 'Samples'); n = 1
# [33] = system: STK4; details: read-out: apparent Kd; compound concentrations: 100 nM and 1000 nM (sheet 'Samples'), CATDS: 0.289467796660549; n = 1
# [34] = system: TNIK; details: read-out: apparent Kd; compound concentrations: 100 nM and 1000 nM (sheet 'Samples'), CATDS: 0.457886576185151; n = 1
# [35] = compound concentrations:100 nM and 1000 nM (sheet 'Samples')
smiles,measurement,setting,value
O=C(Nc1n[nH]c2nc(-c3ccccc3)c(Cl)cc12)C1CC1 [SB-734909],potency estimated from few doses,[1],1520 nM
same,potency estimated from few doses,[2]; [35],1940 nM
same,potency estimated from few doses,[3],1980 nM
same,potency estimated from few doses,[4],1350 nM
Cl.Nc1c(C(=O)c2cccc(-c3ccncc3)c2)cnn1-c1ccc(F)cc1 [RO1165037-001],potency estimated from few doses,[5],1810 nM
same,potency estimated from few doses,"[2]; compound concentrations: 100 nM and 1000 nM (sheet 'Samples'), CATDS: 0.53536571927793597",1390 nM
O=C(O)/C=C/C(=O)O.OCCCNc1nccc(-c2c(-c3ccc(F)cc3)nn3cc(C(F)(F)F)ccc23)n1 [GW569293E],potency estimated from few doses,[6],1430 nM
same,potency estimated from few doses,[7]; CATDS: 0.48917036256560797,1570 nM
CN1CCN(CC#Cc2cccc(C(=O)c3cnn(-c4ccc(F)cc4)c3N)c2)CC1.Cl [RO1154309-001],potency estimated from few doses,"[2]; compound concentrations: 100 nM and 1000 nM (sheet 'Samples'), CATDS: 0.56724832291410499",811 nM
same,potency estimated from few doses,[8],1310 nM
CC(=O)N1CCC(Nc2ncc3cc(Oc4ccc(F)cc4F)c(=O)n(C)c3n2)CC1 [RO5043011-000],potency estimated from few doses,[7]; CATDS: 0.40238945157455502,40.9 nM
same,potency estimated from few doses,[9],14.2 nM
COc1ccc(-c2cc3c(C)nc(N)nc3n([C@H]3CC[C@H](O)CC3)c2=O)cn1 [PFE-PKIS_40],potency estimated from few doses,[10],382 nM
same,potency estimated from few doses,[11],1550 nM
same,potency estimated from few doses,[12],96.5 nM
same,potency estimated from few doses,[13],875 nM
same,potency estimated from few doses,[14],1720 nM
same,potency estimated from few doses,[15],55.7 nM
same,potency estimated from few doses,[16],1.69 nM
same,potency estimated from few doses,[17],19.7 nM
same,potency estimated from few doses,[18]; CATDS: 0.40484446782600397,0.817 nM
same,potency estimated from few doses,[19],1.57 nM
same,potency estimated from few doses,[20],1260 nM
COc1cc(Nc2ncc3c(C)nc(-c4cccc(Oc5ccccc5)c4)n3n2)cc(OC)c1OC [GW861893X],potency estimated from few doses,[21],584 nM
CS(=O)(=O)CCNCc1nc(-c2ccc3ncnc(Nc4ccc(OCc5ccccc5)c(Cl)c4)c3c2)cs1.CS(=O)(=O)CCNCc1nc(-c2ccc3ncnc(Nc4ccc(OCc5ccccc5)c(Cl)c4)c3c2)cs1.Cl.Cl [GW582764A],potency estimated from few doses,[22]; [35],2020 nM
same,potency estimated from few doses,[23]; [35],1880 nM
COc1cccc(-n2nc(C)c3c(N/N=C(\C)c4ccncc4)ncnc32)c1 [GW809885X],potency estimated from few doses,"[22]; compound concentrations: 100 nM and 1000 nM (sheet 'Samples'), CATDS: 0.46713303896147801",1600 nM
same,potency estimated from few doses,[24],1200 nM
COc1cc(Nc2nccc(N3CCC(NC(=O)c4cc5ccccc5s4)C3)n2)cc(OC)c1OC (stereo not shown) [GSK1379760A],potency estimated from few doses,"[23]; compound concentrations: 100 nM and 1000 nM (sheet 'Samples'), CATDS: 1",1030 nM
Cc1cc(-c2cnc(N)c3c(-c4ccc5scnc5c4)csc23)n(C)n1 [GSK843],potency estimated from few doses,[25]; CATDS: 0.25956792289458103,168 nM
same,potency estimated from few doses,[26],15.6 nM
same,potency estimated from few doses,[27],1430 nM
same,potency estimated from few doses,[28],1750 nM
same,potency estimated from few doses,[29],1430 nM
same,potency estimated from few doses,[30],616 nM
N#Cc1cccc(C(=O)c2cnn(-c3ccc(F)cc3)c2N)c1 [RO1153321-000],potency estimated from few doses,[31]; CATDS: 1,1730 nM
CS(=O)(=O)CCNCc1nc(-c2ccc3ncnc(Nc4ccc(F)c(Cl)c4)c3c2)cs1.Cl [GW461104A],potency estimated from few doses,[32],1190 nM
same,potency estimated from few doses,[22]; [35],1740 nM
O=C(Nc1n[nH]c2cc(-c3cccc(F)c3F)ccc12)C1CC1 [SB-733894],potency estimated from few doses,[25]; CATDS: 0.29749178894258499,1860 nM
same,potency estimated from few doses,[33],1990 nM
same,potency estimated from few doses,[34],808 nM
Cl.Cl.Cl.N#Cc1ccc(CCNc2nccc(-c3cccc(CN4CCNCC4)c3)n2)cc1.N#Cc1ccc(CCNc2nccc(-c3cccc(CN4CCNCC4)c3)n2)cc1 [GSK2137462A],potency estimated from few doses,[31]; CATDS: 0.354579243895072,1350 nM
same,potency estimated from few doses,[18]; CATDS: 0.84763293051447697,134 nM
